# According to PubChem BioAssay AID430 (Sanford-Burnham Center for Chemical Genomics, 2006):
# The campaign covered roughly 63,000 compounds. About 1,100 (1.7%) were called active. Rule as the data show it: active = cytotoxicity above about 50%; inactive = the rest. The list comes from a sample in which actives are over-represented; it also holds similar structures and randomly drawn compounds. Measured potencies and affinities stand elsewhere.
# Test: HPDE-C7 pancreatic duct cell viability loss – fluorescence, HTS (AID 430);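 also: cells exposed to compound for 48 hours before viability readout; 0% = vehicle and 100% = reference cytotoxic drug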
# Settings: HPDE-C7 pancreatic duct cells viability, at 10 µM, active compounds read high
row,SMILES,cytotoxicity
1,CCCn1c(=O)c(C(=O)Nc2ccncc2)c(O)c2ccccc21,31.4% (inactive)
2,COC(=O)c1sc(N)c(C(=O)OC)c1COC(=O)c1c(C)noc1C,64.9% (active)
3,CC(C)N1CC=C2C(C#N)=C(N)C(C#N)(C#N)C(c3ccccc3)C2C1 (stereo not given),12.8% (inactive)
4,Cn1c(NCc2ccco2)nc2c1c(=O)n(Cc1ccc(Cl)c(Cl)c1)c(=O)n2C,8% (inactive)
5,CCCOC(=O)c1ccc(NC(=O)c2cnccn2)cc1,-2% (inactive)
6,COCc1cc(C)nc(SCC(=O)NCc2ccco2)c1C#N,1.9% (inactive)
7,OC(COc1ccccc1)CN1C2=NCCCN2c2ccccc21 (stereo not given),4.3% (inactive)
8,CN1/C(=C/C(=O)c2nc(S(C)(=O)=O)ncc2Cl)C(C)(C)c2ccccc21,110% (active)
9,O=C1C(=C2CCCCC2)SC(=S)N1Cc1ccco1,60.9% (active)
10,O=C(CCNS(=O)(=O)c1cccc2nsnc12)N1CC(=O)N(CCc2ccccc2)C(=O)C1,-14.8% (inactive)
11,CCCOC(=O)C1C2C=CC3(CN(c4ccc(Cl)c(F)c4)C(=O)C13)O2 (stereo not given),-15.1% (inactive)
12,Cc1c(NC(=O)c2ccc(Br)o2)c(=O)n(-c2ccccc2)n1C,-3.4% (inactive)
13,CC(=O)Oc1ccc(N2C(=O)C3C(C2=O)C2(C)C=CC3(C)O2)cc1 (stereo not given),-4% (inactive)
14,C=CCn1c(SCC(=O)N2CCN(C(=O)c3ccco3)CC2)nc2sc(CC)cc2c1=O,-4.1% (inactive)
15,COc1ccc(C(C)=O)cc1COC(=O)c1cc(C)oc1C,2.5% (inactive)
16,CSc1ccc(NC(=O)CC(C)=O)cc1,-11.5% (inactive)
17,O=C(Nc1nnc(C2CCCCC2)s1)c1ccc(Br)s1,7% (inactive)
18,CC(=O)C1=C(O)C(=O)N(Cc2ccco2)C1c1ccc(F)cc1 (stereo not given),-1.4% (inactive)
19,O=C(NCCc1ccccc1)C1CCCN1C(=O)Nc1ccc(F)cc1 (stereo not given),-11.3% (inactive)
20,CCOc1c(OC)cccc1C1CC(=O)Nc2cc(OC)c(OC)cc21 (stereo not given),7.3% (inactive)
21,COC(=O)c1ccc(N2C(=O)CC(NCc3ccccc3)C2=O)cc1 (stereo not given),-3% (inactive)
22,COc1ccc(-c2cc(C(F)(F)F)nc(N3CCCCC3)n2)cc1OC,-20.9% (inactive)
23,CC(Oc1ccc(Cl)cc1Cl)C(=O)NCCCn1ccnc1 (stereo not given),-1.6% (inactive)
24,CC(C)Cc1ccc(C#N)c(SCC(N)=O)n1,-5.5% (inactive)

row,SMILES,cytotoxicity
1,COc1cccc(C2=NOC(C(=O)NC(C)C)C2)c1 (stereo not given),-3.9% (inactive)
2,Cc1nn(C)cc1C1C2=C(CC(C)(C)CC2=O)OC2=C1C(=O)CC(C)(C)C2,-12.3% (inactive)
3,COc1ccc(C)cc1NS(=O)(=O)c1ccc(NS(=O)(=O)c2ccc(NC(C)=O)cc2)cc1,-5.6% (inactive)
4,CC1(C)CC(=O)C=C(Nc2cccc(O)c2)C1,1.7% (inactive)
5,Cc1ccc(S(=O)(=O)Nc2cccc(-c3cn4ccsc4n3)c2)cc1,52.4% (active)
6,COC(=O)c1ccc(Nc2cc(C)nc3nc(C)nn23)cc1,5.7% (inactive)
7,CCOC(=O)C1=C(C)NC(SCC(=O)Nc2nc(C)cs2)=C(C#N)C1c1cccs1 (stereo not given),78.9% (active)
8,CCOCC(=O)Nc1cccc(NC(C)=O)c1,-3.5% (inactive)
9,C=CCn1cnc2c(c1=O)c1nc3ccccc3nc1n2/N=C/c1cccc(OC)c1OC,46.6% (inactive)
10,COc1ccc(C(=O)CSc2nnc(-c3ccc(C)cc3)o2)cc1,-8.2% (inactive)
11,COC(=O)CCSCC(=O)Nc1cc(C)on1,-18% (inactive)
12,CCOc1ccc2[nH]c(=O)c(CN(Cc3cccs3)Cc3nnnn3C(C)(C)C)cc2c1,31.8% (inactive)
13,Cc1ccc(S(=O)(=O)C(C#N)c2nc3ccccc3nc2N2CC(C)OC(C)C2)cc1C (stereo not given),50% (active)
14,CCCCCc1cc(O)c2c(C)cc(=O)oc2c1,50.3% (active)
15,COC(=O)c1[nH]c2c(c1C)C(=O)CC(c1ccc(C)cc1)C2 (stereo not given),1.7% (inactive)
16,Cc1nnc(NC(=O)c2ccc(-c3cccc(C(F)(F)F)c3)o2)s1,-13.1% (inactive)
17,O=C1OCCC1N1C(=O)c2ccccc2S1(=O)=O (stereo not given),-4.1% (inactive)
18,Fc1ccc(-c2ccc(-c3nn4c(-c5ccco5)nnc4s3)o2)cc1,73.5% (active)
19,O=C(Oc1c(Cl)cc(Cl)c2cccnc12)N1CCCCC1,-1.1% (inactive)
20,Cc1ccc(Nc2nc(N)nc(CN3CCN(c4ccccc4)CC3)n2)cc1Cl,72.1% (active)
21,N#Cc1c(NC(=O)c2ccc(Br)o2)n(-c2ccccc2)c2nc3ccccc3nc12,54.7% (active)
22,O=S(=O)(c1ccc(F)c(Cl)c1)N1CCCC1,11.7% (inactive)
23,Cc1cccc(C)c1NC(=O)c1cc(S(=O)(=O)N2CCOCC2)ccc1F,-47.4% (inactive)
24,CC(C)c1nc2oc3c(NCC4CCCO4)ncnc3c2c2c1COC(C)(C)C2 (stereo not given),-14.6% (inactive)

row,SMILES,cytotoxicity
1,CC1(C)CC(=O)C2=C(C1)NC(SCC(=O)Nc1ccccc1)=C(C#N)C21CCCCC1,-19.2% (inactive)
2,Cc1ccc2cccc(S(=O)(=O)N3CCN(c4cccc(Cl)c4)CC3)c2n1,7% (inactive)
3,Cc1ccccc1Cn1c(=O)n(CCCC(=O)NCc2ccco2)c(=O)c2ccccc21,-24.1% (inactive)
4,COc1ccc([C@@H]2[C@H]3CN(C(C)=O)CC=C3C(C#N)=C(N)C2(C#N)C#N)c2ccccc12,-8.9% (inactive)
5,Cc1cc(NC(=O)COc2cccc3cccnc23)no1,7.3% (inactive)
6,CNCCOCC(O)CSc1ccccc1 (stereo not given),1.2% (inactive)
7,CCN(C(=O)c1coc(=O)c2ccccc12)c1cc(OC)ccc1OC,-6.4% (inactive)
8,O=C(Oc1cccc2cccnc12)c1cccc(-n2cnnn2)c1,20.3% (inactive)
9,COc1ccc(C(=O)N(Cc2ccco2)Cc2cc3cc(C)ccc3[nH]c2=O)cc1OC,4.2% (inactive)
10,N#Cc1c(NC(=O)CN2CCOCC2)oc(-c2ccccc2)c1-c1ccccc1,-0.2% (inactive)
11,CCCSc1nnc2n(Cc3ccccc3)c(=O)c3c4c(sc3n12)CCC4,52.7% (active)
12,CCN1C(=O)c2cccc3c(NC(=O)c4ccc(S(=O)(=O)N(C)C)cc4)ccc1c23,-24.8% (inactive)
13,COc1ccc(CCNc2c(C)c(C)nc3ncnn23)cc1,10% (inactive)
14,COc1ccccc1NCCC(=O)OCC(=O)Nc1ccc(Cl)cn1,10.3% (inactive)
15,COc1cccc(-c2nnc(NC(=O)c3ccc(S(=O)(=O)N4CC(C)OC(C)C4)cc3)o2)c1 (stereo not given),-5.9% (inactive)
16,Cc1ccc(C2CC(=O)c3cnc(N4CCN(c5ccccc5)CC4)nc3C2)cc1 (stereo not given),9.3% (inactive)
17,COCCN(CC(=O)NCc1ccc(F)cc1)C(=O)CCC(=O)Nc1nccs1,3.1% (inactive)
18,CCOC(=O)C1=C(CSc2nc3c(cc2C#N)CN(C)CC3)OC(N)=C(C#N)C1c1ccccc1 (stereo not given),3.4% (inactive)
19,FC(F)(F)c1cc(-c2ccco2)nc(-n2nc(C(F)(F)F)cc2C2CC2)n1,5.7% (inactive)
20,CCC(c1nnnn1Cc1ccccc1)N(Cc1ccco1)Cc1cc2cc(OC)ccc2[nH]c1=O (stereo not given),18% (inactive)
21,CCn1c2ccccc2c2cc(/C=N/n3cnnc3)ccc21,10.8% (inactive)
22,COc1ccc(C2=CC(c3ccc(OC)c(OC)c3)n3nnnc3N2)c(OC)c1 (stereo not given),14.7% (inactive)
23,FC(F)(F)c1cc(-c2cccs2)nc(N2CCOCC2)n1,-7.3% (inactive)
24,COc1ccc(S(=O)(=O)N2CCN(S(=O)(=O)c3ccc4c(c3)OCCO4)CC2)cc1C,-3.8% (inactive)

row,SMILES,cytotoxicity
1,N#CC1=C(N)Oc2cc(O)ccc2C1c1ccncc1 (stereo not given),3% (inactive)
2,O=C(Nc1ccccc1-c1nc2ccccc2o1)c1ccc2c(c1)OCCO2,77.2% (active)
3,c1coc(-c2nc3ccccc3nc2-c2ccco2)c1,-5.7% (inactive)
4,COC(=O)c1ccc(OC(=O)c2ccc(OC)c(OC)c2)c(OC)c1,4.3% (inactive)
5,CCc1ccc2[nH]c(=O)c(CN(Cc3ccc(OC)cc3)Cc3nnnn3CCOC)cc2c1,9.3% (inactive)
6,CCOC(=O)c1c(N)n[nH]c1-c1ccc(OC)cc1,2.4% (inactive)
7,COc1ccc(N2CCN(C(=O)c3ccc(S(=O)(=O)N4CCOCC4)cc3)CC2)cc1,3.1% (inactive)
8,COc1ccccc1-c1cc(C(=O)Nc2cc(C)on2)no1,-2.8% (inactive)
9,CCOc1ccc(C2CC(=O)NC(SCC(=O)OC)=C2C#N)cc1 (stereo not given),5.6% (inactive)
10,CC1CCCN(S(=O)(=O)c2ccc(C(=O)Nc3nnc(-c4ccccc4Cl)o3)cc2)C1 (stereo not given),60.8% (active)
11,COc1ccc(NC(=O)CSC2=C(C#N)C(c3ccco3)C3=C(CCCC3=O)N2)c(OC)c1 (stereo not given),-2.1% (inactive)
12,Cc1c(NC(=O)C(C)OC(=O)CC2Sc3ccccc3NC2=O)c(=O)n(-c2ccccc2)n1C (stereo not given),-14.3% (inactive)
13,COC(=O)c1ccc(CSc2ncnc3c2nnn3-c2ccc(OC)cc2)o1,-1% (inactive)
14,COC(=O)c1cccc(S(=O)(=O)N(Cc2ccco2)Cc2cc3ccc(OC)cc3[nH]c2=O)c1,-2.3% (inactive)
15,Cc1cccc(-c2nnc(-c3ccccc3)o2)c1,-3.9% (inactive)
16,CCCSc1nc2c(cnn2-c2ccccc2)c(=O)[nH]1,-0.6% (inactive)
17,COC(=O)c1ccc(Cl)c(NC(=O)CN2CCOCC2)c1,0.1% (inactive)
18,COC(=O)c1ccc(CSc2nnc(Nc3ccccc3OC)s2)o1,43.6% (inactive)
19,COc1ccc(NC(=O)CSc2nnc(-c3ccccn3)n2N)cc1,-17.7% (inactive)
20,COc1cccc2sc(Nc3nnc(-c4ccccc4Cl)o3)nc12,52.9% (active)
21,O=C(Nc1ccc(N2CCN(C(=O)c3ccco3)CC2)c(Cl)c1)c1c(F)c(F)c(F)c(F)c1F,56% (active)
22,O=C1OCCN1CCN(CN1C(=O)CCC1=O)CN1C(=O)CCC1=O,5.9% (inactive)
23,COc1ccc(C(=O)N2CCc3cc(OC)c(OC)cc3C2)cc1OC,5.8% (inactive)
